Results: PubChem BioAssay
Activity calls are given as the source filed them.

Columns and labels:
[1] = small molecules captured by biotinylated probe aFSTL3 – biochemical, small-molecule microarray, fluorescence 635/667, stem cell growth factor project, primary screen (AID 1064); settings: higher = more signal;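 note: measures binding of the biotinylated anti-FSTL3 antibody to printed compounds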
[2] = binders from COS7 lysate, DM2A8 probe, primary screen, torsin A project, cell lysate, small-molecule microarray, fluorescence 635/667 (AID 1065); settings: higher = more signal, COS7 lysate expressing mutant human TOR1A
[3] = small molecules captured by biotinylated probe aFGF2 – biochemical, small-molecule microarray, fluorescence 635/667, stem cell growth factor project, primary screen (AID 1067); settings: higher = more signal;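 note: measures binding of biotinylated aFGF2 protein to printed compounds on slides; z-score merges feature fluorescence and signal-to-noise across triplicate slides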
[4] = small molecules captured by biotinylated probe aFGF10 – biochemical, small-molecule microarray, fluorescence 635/667, stem cell growth factor project, primary screen (AID 1071); settings: higher = more signal;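 note: score merges 667 nm spot intensity and signal to noise from triplicate slides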
[5] = target: Neurogenic locus notch homolog protein 2 (Homo sapiens) (UniProt Q04721); test: small molecules binding Notch2 protein – biochemical, small-molecule microarray, 635 nm fluorescence, stem cell growth factors, primary screen (AID 1073); settings: higher = more signal
Neurogenic locus notch homolog protein 2 (Homo sapiens), sequence (Q04721 whole entry, looked up, canonical isoform): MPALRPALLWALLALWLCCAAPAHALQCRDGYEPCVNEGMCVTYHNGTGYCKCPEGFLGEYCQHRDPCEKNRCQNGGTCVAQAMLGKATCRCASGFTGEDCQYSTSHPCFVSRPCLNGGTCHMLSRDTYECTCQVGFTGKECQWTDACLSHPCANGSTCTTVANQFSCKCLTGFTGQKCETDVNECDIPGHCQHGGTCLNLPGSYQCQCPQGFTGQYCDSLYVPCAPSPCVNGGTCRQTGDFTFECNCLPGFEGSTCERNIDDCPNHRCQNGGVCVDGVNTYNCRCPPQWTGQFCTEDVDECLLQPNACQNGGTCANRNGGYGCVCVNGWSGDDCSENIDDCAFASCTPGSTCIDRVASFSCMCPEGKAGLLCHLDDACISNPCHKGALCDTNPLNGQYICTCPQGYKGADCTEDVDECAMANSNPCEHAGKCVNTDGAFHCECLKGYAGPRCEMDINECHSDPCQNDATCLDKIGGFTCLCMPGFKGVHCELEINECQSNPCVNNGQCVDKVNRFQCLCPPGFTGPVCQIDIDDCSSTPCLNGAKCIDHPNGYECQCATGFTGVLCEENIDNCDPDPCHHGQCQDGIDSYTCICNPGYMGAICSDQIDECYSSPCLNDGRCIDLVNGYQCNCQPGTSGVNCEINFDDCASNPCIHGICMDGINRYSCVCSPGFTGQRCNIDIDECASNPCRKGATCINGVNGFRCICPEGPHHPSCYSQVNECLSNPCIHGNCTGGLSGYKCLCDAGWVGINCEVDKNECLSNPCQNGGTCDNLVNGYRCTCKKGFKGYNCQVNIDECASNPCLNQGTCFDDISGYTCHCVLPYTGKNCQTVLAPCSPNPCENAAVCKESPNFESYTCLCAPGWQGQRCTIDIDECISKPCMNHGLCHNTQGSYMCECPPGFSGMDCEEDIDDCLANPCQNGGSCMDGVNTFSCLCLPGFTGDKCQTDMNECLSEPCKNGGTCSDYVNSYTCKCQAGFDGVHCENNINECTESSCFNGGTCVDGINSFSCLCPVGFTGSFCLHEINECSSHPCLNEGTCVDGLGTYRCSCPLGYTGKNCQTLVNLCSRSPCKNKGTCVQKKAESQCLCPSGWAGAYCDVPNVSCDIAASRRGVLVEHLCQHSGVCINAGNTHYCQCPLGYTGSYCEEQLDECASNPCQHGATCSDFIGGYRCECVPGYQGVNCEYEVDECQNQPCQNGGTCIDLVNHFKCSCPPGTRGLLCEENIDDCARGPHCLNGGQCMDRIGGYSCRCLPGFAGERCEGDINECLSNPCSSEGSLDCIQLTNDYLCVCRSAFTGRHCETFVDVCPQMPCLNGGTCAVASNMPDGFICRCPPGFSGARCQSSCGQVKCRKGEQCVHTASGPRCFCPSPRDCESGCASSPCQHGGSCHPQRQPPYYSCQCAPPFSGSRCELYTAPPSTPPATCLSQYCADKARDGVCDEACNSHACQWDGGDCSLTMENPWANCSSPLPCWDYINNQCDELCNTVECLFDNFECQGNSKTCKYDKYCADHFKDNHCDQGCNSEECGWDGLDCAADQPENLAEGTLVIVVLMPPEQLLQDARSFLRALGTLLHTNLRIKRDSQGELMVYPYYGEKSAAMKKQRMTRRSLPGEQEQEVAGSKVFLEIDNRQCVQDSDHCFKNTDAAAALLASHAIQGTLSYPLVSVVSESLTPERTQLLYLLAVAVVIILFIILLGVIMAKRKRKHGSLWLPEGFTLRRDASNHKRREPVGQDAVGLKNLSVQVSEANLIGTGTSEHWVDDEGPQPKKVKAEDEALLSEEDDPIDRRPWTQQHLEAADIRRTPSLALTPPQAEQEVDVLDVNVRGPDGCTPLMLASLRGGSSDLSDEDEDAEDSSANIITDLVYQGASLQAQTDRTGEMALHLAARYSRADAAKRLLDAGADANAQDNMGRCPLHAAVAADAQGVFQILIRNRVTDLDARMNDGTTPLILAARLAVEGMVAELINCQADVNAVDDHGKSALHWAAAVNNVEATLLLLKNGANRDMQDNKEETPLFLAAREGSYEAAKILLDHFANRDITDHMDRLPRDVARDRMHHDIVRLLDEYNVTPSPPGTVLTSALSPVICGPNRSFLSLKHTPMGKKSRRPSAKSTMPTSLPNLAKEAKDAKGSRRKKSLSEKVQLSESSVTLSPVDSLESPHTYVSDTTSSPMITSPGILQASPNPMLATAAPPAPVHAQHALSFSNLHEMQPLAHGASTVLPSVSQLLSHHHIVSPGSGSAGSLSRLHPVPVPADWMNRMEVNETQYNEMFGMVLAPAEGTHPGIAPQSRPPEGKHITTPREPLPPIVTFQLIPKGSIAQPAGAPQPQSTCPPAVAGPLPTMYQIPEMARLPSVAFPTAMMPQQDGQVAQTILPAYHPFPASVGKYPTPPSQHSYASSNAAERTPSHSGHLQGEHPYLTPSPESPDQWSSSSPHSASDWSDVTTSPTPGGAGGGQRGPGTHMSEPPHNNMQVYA

[6] = target: Pro-neuregulin-1, membrane-bound isoform (Homo sapiens) (UniProt Q02297); test: small molecules binding neuregulin-1 protein – biochemical, small-molecule microarray, fluorescence 635/667, psychiatric disease protein project, primary screen (AID 1075); settings: NRG1 binding, 635 nm fluorescence, higher = more signal;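 note: score combines 667 nm spot fluorescence with signal to noise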
Pro-neuregulin-1, membrane-bound isoform (Homo sapiens), sequence (Q02297 whole entry, looked up, the tested form may be a part, canonical isoform): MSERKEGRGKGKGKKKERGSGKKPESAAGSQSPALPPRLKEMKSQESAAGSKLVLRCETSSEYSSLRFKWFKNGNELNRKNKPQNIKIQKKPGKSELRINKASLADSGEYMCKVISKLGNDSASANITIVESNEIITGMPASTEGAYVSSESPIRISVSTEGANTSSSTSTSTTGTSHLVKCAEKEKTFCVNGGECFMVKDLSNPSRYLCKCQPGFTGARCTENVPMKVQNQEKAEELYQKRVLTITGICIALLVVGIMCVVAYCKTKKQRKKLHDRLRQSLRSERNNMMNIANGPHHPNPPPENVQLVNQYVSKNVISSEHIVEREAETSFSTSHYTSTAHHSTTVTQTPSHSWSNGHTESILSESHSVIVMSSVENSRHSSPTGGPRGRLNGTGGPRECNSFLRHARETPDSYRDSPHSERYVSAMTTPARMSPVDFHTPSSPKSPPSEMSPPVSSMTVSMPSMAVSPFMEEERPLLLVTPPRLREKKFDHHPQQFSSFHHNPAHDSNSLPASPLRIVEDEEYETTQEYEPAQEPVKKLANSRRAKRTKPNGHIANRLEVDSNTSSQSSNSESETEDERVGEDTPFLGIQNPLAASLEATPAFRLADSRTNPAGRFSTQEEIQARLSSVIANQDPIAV

[7] = system: Neuregulin-1 EGF-like domain; test: small molecules binding NRG1 EGF domain – biochemical, small-molecule microarray, 635 nm fluorescence, primary screen (AID 1081); settings: higher = more signal;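 note: binding of the protein to compounds printed on small-molecule microarray slides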
[8] = FRG1 expression reporter modulators in myotubes – cell-based, C2C12 myotubes, firefly/Renilla luciferase, luminescence, FRG1 inhibition for FSHD, primary screen (AID 1084); settings: FRG1 promoter luciferase, higher = more signal, called active from +8 up or from −8 down
[9] = small molecules captured by biotinylated probe aFST – biochemical, small-molecule microarray, fluorescence 635/667, stem cell growth factor project, primary screen (AID 1086); settings: higher = more signal;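 note: score merges 667 nm fluorescence with signal-to-noise of each printed compound spot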
[10] = binders of probe aHhip on microarray, primary screen, stem cell growth factor project, biochemical, small-molecule microarray, fluorescence 635/667 (AID 1087); settings: higher = more signal;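 note: score merges spot fluorescence at 667nm with spot signal to noise ratio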
[11] = system: PRMT1 (protein arginine N-methyltransferase 1); test: small molecules binding arginine methyltransferase PRMT1 – biochemical, small-molecule microarray, 635 nm fluorescence, primary screen (AID 1088); settings: higher = more signal;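 note: binding of Prmt1 protein to compounds spotted on small-molecule microarray slides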
[12] = growth effects on S. cerevisiae YJM789 – YJM789 clinical isolate, OD600, 24 h, basal, primary screen (AID 1089); settings: higher = more signal, called active from +8 up or from −8 down;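 note: growth of clinical yeast isolate S. cerevisiae YJM 789 seeded 1000 cells per well; test concentration not given here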
[13] = S. pombe growth modifiers, basal conditions – strain 972, OD600, 24 h, no modulator, primary screen (AID 1090);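 note: basal condition with compound alone and no growth modifier present; test concentration not given here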; settings: S. pombe 972 growth, higher = more signal, called active from +8 up or from −8 down
[14] = budding yeast growth modifiers under rapamycin – strain BY4716, OD600, 96 h, primary screen (AID 1091); note: test concentration not given here; settings: S. cerevisiae BY4716 + rapamycin, higher = more signal, called active from +8 up or from −8 down
[15] = target: Torsin-1A-interacting protein 2 (Homo sapiens) (UniProt Q8NFQ8); test: small molecules binding lysate-expressed LULL1 – cell lysate, human LULL1 lysate, 635/667 nm fluorescence, primary screen (AID 1092); settings: small-molecule microarray, hLULL1 lysate binding, 635 nm fluorescence; higher = more signal;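 note: probe is lysate of COS7 cells overexpressing human LULL1; score merges per-feature 667 nm fluorescence with signal-to-noise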
Torsin-1A-interacting protein 2 (Homo sapiens), sequence (Q8NFQ8 whole entry, looked up): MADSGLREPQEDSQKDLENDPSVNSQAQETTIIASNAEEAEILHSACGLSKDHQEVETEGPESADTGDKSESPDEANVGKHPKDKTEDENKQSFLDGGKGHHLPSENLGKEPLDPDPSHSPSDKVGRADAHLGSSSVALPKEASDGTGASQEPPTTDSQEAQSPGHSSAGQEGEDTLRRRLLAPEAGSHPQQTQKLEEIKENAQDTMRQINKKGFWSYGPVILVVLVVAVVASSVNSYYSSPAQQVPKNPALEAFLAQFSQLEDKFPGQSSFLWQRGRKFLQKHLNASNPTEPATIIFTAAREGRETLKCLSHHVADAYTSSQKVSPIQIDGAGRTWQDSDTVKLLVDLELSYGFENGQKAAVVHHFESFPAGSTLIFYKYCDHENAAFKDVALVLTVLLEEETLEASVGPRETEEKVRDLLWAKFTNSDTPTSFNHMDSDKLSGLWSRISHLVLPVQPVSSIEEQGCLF

[16] = optical density change of DRC41 E. coli – strain DRC41, OD650, 24 h, E. coli filamentation project, primary screen (AID 1093);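 note: MC1000 strain lacking acrAB efflux and sulA so SOS filamentation is blocked; test concentration not given here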; settings: E. coli DRC41 growth, higher = more signal, called active from +8 up or from −8 down
[17] = probe aLefty2 binding to arrayed compounds – biochemical, biotinylated probe, 635/667 nm fluorescence, primary screen (AID 1094); settings: small-molecule microarray, higher = more signal;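 note: score merges spot fluorescence near 667 nm with spot signal-to-noise ratio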
[18] = system: Noggin (protein binding on small-molecule microarray); test: small molecules binding Noggin protein – biochemical, 635/667 nm fluorescence, primary screen (AID 1095); settings: 635 nm fluorescence, higher = more signal;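 note: score merges 667 nm feature fluorescence with signal to noise over triplicate slides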
[19] = target: Neurogenic locus notch homolog protein 3 (Homo sapiens) (UniProt Q9UM47); test: small molecules binding NOTCH3 protein – biochemical, 635/667 nm fluorescence, primary screen (AID 1096); settings: small-molecule microarray, 635 nm fluorescence, higher = more signal
[20] = probe aEGFR binding to arrayed compounds – biochemical, biotinylated probe, 635/667 nm fluorescence, primary screen (AID 1097); settings: small-molecule microarray, higher = more signal;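 note: probe is a biotinylated anti-EGFR antibody binding compounds printed on slides; score combines fluorescence near 667 nm and signal to noise of each spot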

SMILES: C=CC[C@@]1(C(=O)NCc2ccccc2)N=C(c2ccc(OCCCO)cc2)O[C@@H]1c1ccccc1
- composite z-score [1]: 1.17
- composite z-score [2]: 0.945
- composite z-score [3]: -0.0778
- composite z-score [4]: -0.523
- composite z-score [5]: -0.347
- composite z-score [6]: 1.61
- composite z-score [7]: 0.845
- z-score [8]: -2.56 (inactive)
- composite z-score [9]: 0.3
- composite z-score [10]: -0.191
- composite z-score [11]: 1.29
- z-score [12]: -2.54 (inactive)
- z-score [13]: -4.81 (inactive)
- z-score [14]: 12.3 (active)
- composite z-score [15]: 3.19
- z-score [16]: 2.92 (inactive)
- composite z-score [17]: 0.195
- composite z-score [18]: -0.469
- composite z-score [19]: 0.311
- composite z-score [20]: -0.147

SMILES: COc1ccc(C#Cc2ccc3c(c2)[C@]2(C(=O)N3)[C@H](c3ccc(O)cc3)N3[C@H](c4ccccc4)[C@H](c4ccccc4)OC(=O)[C@H]3[C@@H]2C(N)=O)cc1
- composite z-score [1]: 0.573
- composite z-score [2]: 0.395
- composite z-score [3]: 0.0519
- composite z-score [4]: 0.889
- composite z-score [5]: -0.695
- composite z-score [6]: 1.68
- composite z-score [7]: 0.785
- z-score [8]: 0.532 (inactive)
- composite z-score [9]: -0.235
- composite z-score [10]: -0.24
- composite z-score [11]: 0.632
- z-score [12]: 1.46 (inactive)
- z-score [13]: -1.02 (inactive)
- z-score [14]: 2.73 (inactive)
- composite z-score [15]: 2.14
- z-score [16]: 1.68 (inactive)
- composite z-score [17]: -0.2
- composite z-score [18]: -0.877
- composite z-score [19]: -0.854
- composite z-score [20]: -0.401

SMILES: COCCOC(=O)N1C(=O)[C@@]2(c3cc(C#CCCO)ccc31)[C@H](c1ccccc1OCCO)N1[C@H](c3ccccc3)[C@H](c3ccccc3)OC(=O)[C@H]1[C@@H]2C(=O)NC[C@H](O)c1ccccc1
- composite z-score [1]: -0.138
- composite z-score [2]: 2.15
- composite z-score [3]: -0.105
- composite z-score [4]: 0.365
- composite z-score [5]: 0.3
- composite z-score [6]: 1.12
- composite z-score [7]: 1.06
- z-score [8]: -2.36 (inactive)
- composite z-score [9]: 0.555
- composite z-score [10]: 0.0623
- composite z-score [11]: 1.56
- z-score [12]: -0.524 (inactive)
- z-score [13]: -1.14 (inactive)
- z-score [14]: 2.23 (inactive)
- composite z-score [15]: 1.29
- z-score [16]: 3.51 (inactive)
- composite z-score [17]: -0.0898
- composite z-score [18]: 1.71
- composite z-score [19]: 0.99
- composite z-score [20]: 0.0533

SMILES: COCCOC(=O)N1C(=O)[C@@]2(c3cc(C#CC4(O)CCCCCC4)ccc31)[C@H](c1ccccc1OCCO)N1[C@H](c3ccccc3)[C@H](c3ccccc3)OC(=O)[C@H]1[C@@H]2C(=O)Nc1nc2ccccc2s1
- composite z-score [1]: -0.172
- composite z-score [2]: 1.05
- composite z-score [3]: 0.0359
- composite z-score [4]: 0.659
- composite z-score [5]: 1.11
- composite z-score [6]: 0.41
- composite z-score [7]: 1.26
- z-score [8]: 1.54 (inactive)
- composite z-score [9]: 0.325
- composite z-score [10]: -0.121
- composite z-score [11]: 1.55
- z-score [12]: 2.04 (inactive)
- z-score [13]: -0.312 (inactive)
- z-score [14]: 3.94 (inactive)
- composite z-score [15]: 2.09
- z-score [16]: 2.69 (inactive)
- composite z-score [17]: 0.0498
- composite z-score [18]: 0.724
- composite z-score [19]: 1.09
- composite z-score [20]: 0.0403

SMILES: C=CCN1C(=O)[C@@]2(O[C@@H](CCO)[C@H]([Si](C)(C)c3ccc(OC)cc3)[C@H]2C)c2cc(N(C=O)c3ccccc3)ccc21
- composite z-score [1]: 0.156
- composite z-score [2]: 0.24
- composite z-score [3]: -0.125
- composite z-score [4]: 0.461
- composite z-score [5]: 0.555
- composite z-score [6]: 0.657
- composite z-score [7]: 0.904
- z-score [8]: -1.06 (inactive)
- composite z-score [9]: 0.143
- composite z-score [10]: 0.154
- composite z-score [11]: 1.11
- z-score [12]: 0.551 (inactive)
- z-score [13]: -0.67 (inactive)
- z-score [14]: 21 (active)
- composite z-score [15]: 0.586
- z-score [16]: 1.85 (inactive)
- composite z-score [17]: 0.0183
- composite z-score [18]: 0.366
- composite z-score [19]: 0.259
- composite z-score [20]: -0.0304

SMILES: COC(=O)C1=CC(c2ccc(CO)cc2)=CC(c2cccs2)N(C)C=C1C(=O)OC (stereo not given)
- composite z-score [1]: 1.13
- composite z-score [2]: 0.2
- composite z-score [3]: -0.0625
- composite z-score [4]: -0.0568
- composite z-score [5]: -0.109
- composite z-score [6]: 1.96
- composite z-score [7]: 1.29
- z-score [8]: 1.36 (inactive)
- composite z-score [9]: 0.308
- composite z-score [10]: -0.226
- composite z-score [11]: 0.853
- z-score [12]: -0.543 (inactive)
- z-score [13]: -5.22 (inactive)
- z-score [14]: -0.424 (inactive)
- composite z-score [15]: 2.88
- z-score [16]: 0.637 (inactive)
- composite z-score [17]: 0.0094
- composite z-score [18]: -0.853
- composite z-score [19]: 0.302
- composite z-score [20]: -0.135

SMILES: CC(C)(C)OC(=O)CC[C@@]1(C(=O)NCc2ccccc2)N=C(c2ccc(OCCCO)cc2)O[C@@H]1c1ccccc1CN=[N+]=[N-]
- composite z-score [1]: 0.492
- composite z-score [2]: 1.41
- composite z-score [3]: 0.015
- composite z-score [4]: 1.18
- composite z-score [5]: 1.49
- composite z-score [6]: 1.16
- composite z-score [7]: 1.15
- z-score [8]: 0.59 (inactive)
- composite z-score [9]: 1.19
- composite z-score [10]: -0.148
- composite z-score [11]: 1.53
- z-score [12]: -0.0222 (inactive)
- z-score [13]: -0.0704 (inactive)
- z-score [14]: -0.13 (inactive)
- composite z-score [15]: 2.3
- z-score [16]: 2.64 (inactive)
- composite z-score [17]: 0.387
- composite z-score [18]: 0.958
- composite z-score [19]: 1.14
- composite z-score [20]: 0.236

SMILES: CC(C)(C)OC(=O)CC[C@@]12N=C(c3ccc(OCCCO)cc3)O[C@@H]1c1ccccc1CN(Cc1ccccc1)C2=O
- composite z-score [1]: 0.265
- composite z-score [2]: 0.141
- composite z-score [3]: -0.0118
- composite z-score [4]: 0.294
- composite z-score [5]: 0.549
- composite z-score [6]: 0.391
- composite z-score [7]: 1.14
- z-score [8]: -4.73 (inactive)
- composite z-score [9]: 0.419
- composite z-score [10]: -0.069
- composite z-score [11]: 1.56
- z-score [12]: 1.44 (inactive)
- z-score [13]: -3.05 (inactive)
- z-score [14]: 6.17 (inactive)
- composite z-score [15]: 2.49
- z-score [16]: 1.36 (inactive)
- composite z-score [17]: -0.0664
- composite z-score [18]: 1.62
- composite z-score [19]: 0.981
- composite z-score [20]: -0.103

SMILES: [N-]=[N+]=Nc1ccccc1[C@H]1OC(c2ccc(OCCCO)cc2)=N[C@@]1(Cc1ccccc1)C(N)=O
- composite z-score [1]: 1.28
- composite z-score [2]: 1.6
- composite z-score [3]: 0.317
- composite z-score [4]: 0.988
- composite z-score [5]: 1.42
- composite z-score [6]: 1.14
- composite z-score [7]: 1.13
- z-score [8]: -0.191 (inactive)
- composite z-score [9]: 1.42
- composite z-score [10]: 0.0053
- composite z-score [11]: 1.55
- z-score [12]: 2.87 (inactive)
- z-score [13]: -1.11 (inactive)
- z-score [14]: -0.321 (inactive)
- composite z-score [15]: 2.62
- z-score [16]: 1.6 (inactive)
- composite z-score [17]: 0.789
- composite z-score [18]: 0.49
- composite z-score [19]: 1.09
- composite z-score [20]: 0.441

SMILES: C=CCN1C(=O)[C@]2(O[C@H](CCn3cc([C@H](O)c4ccccc4)nn3)[C@@H]([Si](C)(C)c3ccc(OC)cc3)[C@@H]2C)c2cc(N3CCOC3=O)ccc21
- composite z-score [1]: 0.264
- composite z-score [2]: 0.443
- composite z-score [3]: -0.154
- composite z-score [4]: -0.213
- composite z-score [5]: -0.74
- composite z-score [6]: 0.579
- composite z-score [7]: 1.16
- z-score [8]: -2.7 (inactive)
- composite z-score [9]: -0.297
- composite z-score [10]: -0.0128
- composite z-score [11]: 1.37
- z-score [12]: 0.326 (inactive)
- z-score [13]: 0.155 (inactive)
- z-score [14]: 4.47 (inactive)
- composite z-score [15]: 1.41
- z-score [16]: 1.75 (inactive)
- composite z-score [17]: -0.23
- composite z-score [18]: -0.394
- composite z-score [19]: -0.583
- composite z-score [20]: -0.232
